In PubChem BioAssay (NCATS):
Records with an inconclusive call do not appear. Active and inactive are the calls of the source. Calls follow the shape of the dose curve; as a rule, active = well fitted cell-killing curve with a large enough effect; inconclusive = small, poorly fitted or top-dose-only effect, or effect the other way; inactive = flat fitted curve, though single readings scatter.

What was measured:
Experiment in all cases: Primary qHTS to identify gynecologic anti-cancer compounds using libraries of approved drugs and bioactive compounds (AID 1345084); also: nearly all actives have a fitted effect of over 55% in size
[1] = test system: CAOV3; settings: Gynecologic cancer cell panel viability, ATPlite luminescence, 48 h; series mostly up to 57.5 µM
Procedure, shortened: (§1)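 Five-concentration response, 48 h; readout is ATP-driven luciferase luminescence.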

[2] = test system: CASKI; settings: Gynecologic cancer cell panel viability, ATPlite luminescence, 48 h; series mostly up to 57.5 µM
Procedure, shortened: as §1

[3] = test system: Es-2; settings: Gynecologic cancer cell panel viability, ATPlite luminescence, 48 h; series mostly up to 57.5 µM
Procedure, shortened: as §1

[4] = test system: HeLa; settings: Gynecologic cancer cell panel viability, ATPlite luminescence, 48 h; series mostly up to 57.5 µM
Procedure, shortened: as §1

[5] = test system: Hek293T; settings: Gynecologic cancer cell panel viability, ATPlite luminescence, 48 h, control line for the selectivity index; series mostly up to 57.5 µM
Procedure, shortened: as §1

[6] = test system: OV90; settings: Gynecologic cancer cell panel viability, ATPlite luminescence, 48 h; series mostly up to 57.5 µM
Procedure, shortened: as §1

[7] = test system: PA-1; settings: Gynecologic cancer cell panel viability, ATPlite luminescence, 48 h; series mostly up to 57.5 µM
Procedure, shortened: as §1

[8] = test system: SKOV3; settings: Gynecologic cancer cell panel viability, ATPlite luminescence, 48 h; series mostly up to 57.5 µM
Procedure, shortened: as §1

[9] = test system: Tov-21-G; settings: Gynecologic cancer cell panel viability, ATPlite luminescence, 48 h; series mostly up to 57.5 µM
Procedure, shortened: as §1

[10] = test system: JEG-3; settings: Gynecologic cancer cell panel viability, ATPlite luminescence, 48 h; series mostly up to 57.5 µM
Procedure, shortened: as §1

Measured: Potency

Oc1ccccc1-c1ccccc1
not listed: [10]
inactive: all other assays above

CC(CCc1ccccc1)NC(C)C(O)c1ccc(O)cc1 (stereo unspecified)
not listed: [6] | [7]
inactive: all other assays above

N[C@@H](Cc1ccc(Oc2cc(I)c(O)c(I)c2)c(I)c1)C(=O)O
not listed: [10]
inactive: all other assays above

CC(C)NCC(O)c1ccccc1Cl (stereo unspecified)
not listed: [10]
inactive: all other assays above

CCN(C(C)=O)c1cccc(-c2ccnc3c(C#N)cnn23)c1
not listed: [10]
inactive: all other assays above

O=C(NC(O)C(Cl)(Cl)Cl)NC(O)C(Cl)(Cl)Cl (stereo unspecified)
not listed: [10]
inactive: all other assays above

Cc1ccc(S(=O)(=O)N[C@@H](CCCCN)C(=O)CCl)cc1
not listed: [10]
inactive: all other assays above

O=c1oc2ccccc2c(O)c1C(CC(O)c1ccc(-c2ccc(Br)cc2)cc1)c1ccccc1 (stereo unspecified)
not listed: [10]
inactive: all other assays above

CN1C(=S)CN=C(c2ccccc2)c2cc(Cl)ccc21
not listed: [10]
inactive: all other assays above

CC[N+](CC)(CC)CC
not listed: [10]
inactive: all other assays above

C#CCOC(C(=O)OCCN(C)C)(c1ccccc1)c1ccccc1
not listed: [8]
inactive: all other assays above

O=C(O)c1ccc2[nH]cc(CCCCN3CC=C(c4ccccc4)CC3)c2c1
not listed: [10]
inactive: all other assays above

CC(C)(C)CC(C)(C)c1ccc(O)cc1
inactive: all assays above

CCC1(C2=NCCN2)Cc2ccccc2O1 (stereo unspecified)
not listed: [10]
inactive: all other assays above

COC[C@H]1OC(=O)c2coc3c2[C@@]1(C)C1=C(C3=O)C2CCC(=O)[C@@]2(C)C[C@H]1OC(C)=O (stereo partly specified)
not listed: [7] | [8]
inactive: all other assays above

C#CCN(C)[C@H](C)Cc1ccccc1
not listed: [8]
inactive: all other assays above

OCCOc1ccccc1
not listed: [10]
inactive: all other assays above

Nc1ccncc1
not listed: [10]
inactive: all other assays above
